{"source": "PubChem BioAssay (NCI)", "note": "Where “and” joins values, the source holds several entries; their conditions need not be identical. Equal entries are not always repeated. Compounds without any hit were thinned out: in the full panel of roughly 83,000, 20% have a hit.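 How to read the values: 0–100, growth inhibition (40 = 60% inhibited); 0, no net growth; -100 to 0, cell death (-40 = 40% of starting cells died; -100 = all dead).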 Calls of active or inactive are those of the source. How the source made its calls: active means growth percent below 10; inactive means the rest.", "data": [{"test_system": "HL-60(TB) leukemia", "experiment": "NCI-60 one-dose screen, 48 h (100 = growth as untreated, 0 = no growth, -100 = all killed)", "settings": "10 µM unless noted", "values": [{"compound": "COc1ccc(-c2csc(N(C(=O)N3CCN(c4cc5c(cc4F)c(=O)c(C(=O)O)cn5C4CC4)CC3)c3ccccc3)n2)cc1", "growth": "-29.6% (active)"}, {"compound": "Cc1ccc(/C=C2\\CN(Cc3cn(CCNc4ccnc5cc(Cl)ccc45)nn3)C/C(=C\\c3ccc(C)cc3)C2=O)cc1", "growth": "-28.8% (active)"}, {"compound": "O=C1Nc2ccc(C(=O)O)c(O)c2C1=O", "growth": "99.8% (inactive)"}, {"compound": "COc1ccc(N)c(S)c1", "growth": "93.4% (inactive)"}, {"compound": "O=C(O)C1C(c2ccccc2)c2ccccc2C(O)C1CO", "note": "(centres undefined)", "growth": "102% (inactive)"}, {"compound": "O=C(N/N=C/c1cc(Cl)ccc1O)C(=O)N/N=C/c1cc(Cl)ccc1O", "growth": "46.1% (inactive)"}, {"compound": "O=C(Nc1ccc(-n2cc(-c3ccncc3)c(-c3ccc(Cl)c(O)c3)n2)cc1)c1cc(C(F)(F)F)cc(C(F)(F)F)c1", "growth": "52.6% (inactive)"}, {"compound": "O=C(CCN1CCCC1)Nc1ccc2c(NCc3ccc(F)cc3)c3ccccc3nc2c1", "growth": "-47.3% (active)"}, {"compound": "COc1cc(C)cc2oc3oc(=O)c(-c4nc5ccccc5s4)cc3c(=O)c12", "growth": "109% (inactive)"}, {"compound": "CCOC(=O)C1=C(N)Oc2c(sc3c(CC)cccc23)C1c1ccc(F)cc1", "note": "(centres undefined)", "growth": "23.7% (inactive)"}, {"compound": "CC(O)(CC(=O)CC(=O)c1ccccc1)c1ccccc1", "note": "(centres undefined)", "growth": "101% (inactive) and 90.1% (inactive)"}, {"compound": "COc1ccc(C2CC(c3cccs3)=NN2c2ccc(S(=O)(=O)NC(=O)Nc3ccc(C)cc3)cc2)cc1", "note": "(centres undefined)", "growth": "126% (inactive)"}, {"compound": "O=C1/C(=C/c2ccc(Cl)cc2)COc2ccc(O)cc21", "growth": "-11.3% (active)"}, {"compound": "COCCNC(=O)c1ccc(-c2nc3ccc4[nH]ncc4c3c3c2CCCC3)cc1", "growth": "11.4% (inactive)"}, {"compound": "COc1ccc(-c2nnc(SCC(=O)Nc3ccc(C(=O)/C=C/c4ccccc4)cc3)o2)cc1OC", "growth": "90% (inactive)"}, {"compound": "COc1ccc(-c2cc(-c3cn(-c4cccc(Cl)c4)nc3-c3ccc(OC)cc3)[nH]c(=S)n2)cc1", "growth": "60.4% (inactive)"}, {"compound": "CC1=NN(c2nc(SCC(=O)Nc3nc4ccc(C)cc4s3)nc(-c3ccccc3)c2C#N)C(=O)C1", "growth": "111% (inactive)"}, {"compound": "O=C(/C=C/c1cccc(Cl)c1)c1ccccc1", "growth": "95.3% (inactive) and 82.5% (inactive)"}, {"compound": "COc1ccc(C(=O)N2NC(=O)/C(=C/c3ccccc3F)N=C2c2ccccc2)cc1", "growth": "93.9% (inactive)"}, {"compound": "O=C1/C(=C/c2ccccc2Br)COc2ccc(O)c(O)c21", "growth": "-9.04% (active)"}, {"compound": "CCOc1ccc(-c2nonc2NC(=O)c2cccc(C)c2)cc1OCC", "growth": "73% (inactive)"}, {"compound": "c1nc(SC2=NCCN2)c2[nH]cnc2n1", "growth": "22.6% (inactive)"}, {"compound": "COC(=O)[C@@H](CCCCNC(=O)[C@]12CCC(C)(C)C[C@@H]1C1=CC[C@@H]3[C@@]4(C)C/C(=C/c5ccco5)C(=O)C(C)(C)[C@@H]4CC[C@@]3(C)[C@]1(C)CC2)NC(=O)[C@]12CCC(C)(C)C[C@@H]1C1=CC[C@@H]3[C@@]4(C)C/C(=C/c5ccco5)C(=O)C(C)(C)[C@@H]4CC[C@@]3(C)[C@]1(C)CC2", "growth": "114% (inactive)"}, {"compound": "CN(CCc1ccccn1)c1ccccc1", "growth": "34.4% (inactive)"}, {"compound": "CCCCCCC(C)CC1=C(O)c2ccccc2C(=O)C1=O", "note": "(centres undefined)", "growth": "37.5% (inactive)"}, {"compound": "CC(C)N1C(=O)/C(=C2\\SC(=S)N(C(C)C)C2=O)SC1=S", "growth": "100% (inactive)"}, {"compound": "COC(=O)[C@H](NC(=O)C1(C)CCC[C@]2(C)[C@H]3C[C@H]4C(C(C)C)=C[C@]3(CC[C@@H]12)[C@@H]1C(=O)CCC(=O)[C@@H]14)C(C)C", "note": "(some centres undefined)", "growth": "103% (inactive)"}, {"compound": "COc1cc(-c2nn(-c3cccc(NC(=O)c4ccccc4)c3)cc2-c2ccncc2)ccc1Cl", "growth": "-18.8% (active)"}, {"compound": "CCNC(=O)Nc1ccc(-c2nc3c(c(N4CCOC[C@@H]4C)n2)CCN(C2COC2)C3)cc1", "growth": "82.6% (inactive) and 44.4% (inactive)"}, {"compound": "O=C(/C=C/c1cccc(Cl)c1)OCc1ccc2cc1OCC#C/C=C\\C#CCO2", "growth": "81.8% (inactive)"}, {"compound": "CC(C)(C)CC1(C)NC(=O)NC1=O", "note": "(centres undefined)", "growth": "114% (inactive)"}, {"compound": "CCCCCCN(CCCCCC)c1ccc(/C=C2/SC(=O)N(c3nc(N4CCCC4)nc(N4CCCC4)n3)C2=O)c(C)c1", "growth": "20.2% (inactive)"}, {"compound": "CN(C)c1ccc(-c2cc(-c3ccc(Nc4nc(Nc5ccc(Cl)cc5)nc(Nc5ccc(Cl)cc5)n4)cc3)no2)cc1", "growth": "3.2% (active)"}, {"compound": "O=C1c2ccccc2CN1c1ccccc1", "growth": "75.1% (inactive)"}, {"compound": "CC1=C(C)C[C@]2(C(=O)O[C@H]3CCCC[C@@H]32)[S@](=O)C1", "growth": "98.1% (inactive)"}, {"compound": "Cc1ccc(-c2cc(-c3ccc(Cl)cc3)nc(NC(=O)c3cccnc3)n2)cc1", "growth": "110% (inactive)"}, {"compound": "CC(C)C[C@H](NC(=O)[C@@H](Cc1ccccc1)n1ccc(Nc2ccccc2)cc1=O)B(O)O", "growth": "-7.72% (active)"}, {"compound": "Oc1ccc(CCn2c(O)c(/C=C3\\CN=c4ccccc4=N3)sc2=S)cc1", "growth": "19.5% (inactive)"}, {"compound": "CS(=O)(=O)Nc1cc(-c2ccc3ncnc(Nc4ccc5c(cnn5Cc5cccc(F)c5)c4)c3c2)cnc1Cl", "growth": "-23.9% (active)"}]}]}
